For 20 compounds, Potency results are on record in PubChem BioAssay (NCATS).

Results filed as inconclusive are left out. Activity calls are given as the source filed them. The call rests on the fitted dose curve; in most records, active means well fitted cell-killing curve with a large enough effect; inconclusive means small, poorly fitted or top-dose-only effect, or effect the other way; inactive means no such curve, though single readings can be large or run the other way.
Potency means the concentration at half of the fitted maximal effect.

The experiment is described as follows: Quantitative High-Throughput drug screen in 47 multiple myeloma cell lines against the NCATS MIPE library collection: L363_DSMZ cell viability assay (AID 1918984). Further: nearly all actives have a fitted effect of over 40% in size. As to conditions: L363 myeloma viability, CellTiter-Glo ATP luminescence, 48 h; series mostly up to 45.8 µM. The text has this: PI: Beverly A. Mock Ph.D.
Laboratory of Cancer Biology and Genetics,
Center for Cancer Research, National Cancer Institute,
National Institute of Health, Bethesda, Maryland
Drug resistance and disease progression are common in multiple myeloma (MM) patients, underscoring the need for new therapeutic combinations. […] We hypothesized that effective combinations would reduce MYC expression and enhance p16 activity. […] These preclinical data identify potentially useful drug combinations for evaluation in drug-resistant MM and reveal potential mechanisms of combined drug sensitivity.
Described herein is the primary MIPE qHTS used to cherrypick compounds. Validated compounds were then further tested for potential synergistic activiy.
[1] Peat TJ, Gaikwad SM, Dubois W, Gyabaah-Kessie N, Zhang S, Gorjifard S, Phyo Z, Andres M, Hughitt VK, Simpson RM, Miller MA, Girvin AT, Taylor A, Williams D, D'Antonio N, Zhang Y, Rajagopalan A, Flietner E, Wilson K, Zhang X, Shinn P, Klumpp-Thomas C, McKnight C, Itkin Z, Chen L, Kazandijian D, Zhang J, Michalowski AM, Simmons JK, Keats J, Thomas CJ, Mock BA. Drug combinations identified by high-throughput screening promote cell cycle transition and upregulate Smad pathways in myeloma. Cancer Lett. 2023 Aug 1;568:216284. doi: 10.1016/j.canlet.2023.216284. Epub 2023 Jun 24. PMID: 37356470; PMCID: PMC10408729.
SEQUENCE No. (e.g., 1, 2, 3, etc.); […] (e.g., Cells, Incubation, Reagent, etc.); VALUE and DESCRIPTION.
1; Cells; 5 uL; white, solid bottom 1536-well Greiner assay plate.
2; Compounds; 23 nL; Kalypsis pin tool (Wako USA) equipped with a 1536-well pin head to transfer to the assay plates.
3; Incubation; 48 hours; 37C incubation.
4; Reagent;5uL; CellTiter Glo (Promega).
5; Detector; 425V; Luminescence; Viewlux PerkinElmer.
NOTES (numbers refer to Sequence numbers above)
1. The cell-based screening methods employed in this study were like those previously published. Briefly, the corresponding myeloma cell lines were screened in 1,536-well plates with 500 cells, 5-uL per well for inhibition of cell viability (assessed by measuring ATP levels with CellTiterGlo).
2. NCATS MIPE 4.0 library of approved and investigational drugs were added using the Kalypsis pin tool. Wells treated with DMSO only for 100% viability and media only for 0% viability were used as controls.
3. The assay plates were covered and incubated for 48 hours in a 37C, 5% CO2 incubator with controlled humidity.
4. After 48 hours, CellTilter-GloTM luminescent substrate mix (Promega) reagent was added to the assay plate and plates we incubated for 5 min at room temperature.
5. Signal was measured as median relative luminescence units on a ViewLux (PerkinElmer) multiplate reader.
[1] Heske CM, Davis MI, Baumgart JT, Wilson K, Gormally MV, Chen L, Zhang X, Ceribelli M, Duveau DY, Guha R, Ferrer M, Arnaldez FI, Ji J, Tran HL, Zhang Y, Mendoza A, Helman LJ, Thomas CJ. Matrix Screen Identifies Synergistic Combination of PARP Inhibitors and Nicotinamide Phosphoribosyltransferase (NAMPT) Inhibitors in Ewing Sarcoma. Clin Cancer Res. 2017 Dec 1;23(23):7301-7311. doi: 10.1158/1078-0432.CCR-17-1121. Epub 2017 Sep 12. PMID: 28899971; PMCID: PMC6636827.
On to `COc1ccc2c(c1OC)CN1CCc3cc4c(cc3C1C2)OCO4` (stereo not given), for which the Potency is 5900 nM (active).

With `COc1ccc(C(CN(C)C)C2(O)CCCCC2)cc1` (stereo not given), the Potency result is “inactive”.

As for `C=C(C)[C@H]1Cc2c(ccc3c2O[C@@H]2COc4cc(OC)c(OC)cc4[C@@H]2C3=O)O1`, the Potency is 148 nM (active).

Consider `Cn1c(CCCC(=O)O)nc2cc(N(CCCl)CCCl)ccc21`, for which the Potency entry was “inactive”.

Turning to `COC[C@@H](NC(C)=O)C(=O)NCc1ccccc1`, the Potency result is “inactive”.

For `CCCC(C)(COC(N)=O)COC(=O)NC(C)C` (stereo not given), the Potency result was “inactive”.

`C[C@@H]1[C@@H](CC(C[C@H]2O[C@@H]3O[C@]4(C)CC[C@@H]5[C@H](C)CC[C@@H]([C@H]2C)[C@@]35OO4)C[S+](=O)([O-])c2ccc(COC(=O)N(C)C)cc2)O[C@@H]2O[C@]3(C)CC[C@H]4[C@H](C)CC[C@@H]1[C@@]24OO3` (stereo not given in full): the Potency is 46.9 nM (active).

Regarding `CC(O)(CS(=O)(=O)c1ccc(F)cc1)C(=O)Nc1ccc(C#N)c(C(F)(F)F)c1` (stereo not given), the Potency is 1480 nM (active).

For the compound `Cc1cccc(C)c1NC(=O)CN1CCCC1=O`, the Potency result was “inactive”.

For the compound `C[C@@H]1[C@@H](C(=O)C[C@H]2O[C@@H]3O[C@]4(C)CC[C@@H]5[C@H](C)CC[C@@H]([C@H]2C)[C@@]35OO4)O[C@@H]2O[C@]3(C)CC[C@H]4[C@H](C)CC[C@@H]1[C@@]24OO3`, the Potency is 59 nM (active).

On to `C[C@@H]1O[C@@H](O[C@H]2C[C@@H](O)[C@]3(CO)[C@H]4[C@H](O)C[C@]5(C)[C@@H](C6=CC(=O)OC6)CC[C@]5(O)[C@@H]4CC[C@]3(O)C2)[C@H](O)[C@H](O)[C@H]1O`, for which the Potency was 46.9 nM (active).

For `CC(C)CC(N(C)C)C1(c2ccc(Cl)cc2)CCC1` (stereo not given), the Potency entry was “inactive”.

`Cn1cc(C2=C(c3cn(C4CCN(Cc5ccccn5)CC4)c4ccccc34)C(=O)NC2=O)c2ccccc21`: the Potency is 833 nM (active).

Consider `CNC(=O)N1N=C(c2ccc(N)cc2)c2cc3c(cc2CC1C)OCO3` (stereo not given), for which the Potency was 5260 nM (active).

Regarding `COC[C@H]1OC(=O)c2coc3c2[C@@]1(C)C1=C(C3=O)C2CCC(=O)[C@@]2(C)C[C@H]1OC(C)=O` (stereo not given in full), the Potency was 11800 nM (active).

As to `N[C@@H](Cc1ccc(N(CCCl)CCCl)cc1)C(=O)O`, the Potency is 5260 nM (active).

In the case of `Fc1ccc(C(OCCN2CCN(CCCc3ccccc3)CC2)c2ccc(F)cc2)cc1`, the Potency entry is “inactive”.

As to `CN(C)[C@@H]1C(=O)C(C(N)=O)=C(O)[C@@]2(O)C(=O)C3=C(O)c4c(O)cccc4[C@@](C)(O)[C@H]3C[C@@H]12`, the Potency entry is “inactive”.

In the case of `Cc1sc2c(c1C)C(c1ccc(Cl)cc1)=N[C@@H](CC(=O)OC(C)(C)C)c1nnc(C)n1-2`, the Potency was 132 nM (active).

On to `C#CCN(C)[C@H](C)Cc1ccccc1`, for which the Potency entry was “inactive”.
